Test results taken from PubChem BioAssay.

Target: Neurogenic locus notch homolog protein 2 (Homo sapiens) (UniProt Q04721)
Assay: Notch2 binders on small-molecule microarrays, primary screen, biochemical, small-molecule microarray, 635 nm fluorescence, stem cell growth factors (AID 1073)
Conditions: Notch2 binding, higher = more signal

Chain of Neurogenic locus notch homolog protein 2 (Homo sapiens) (Q04721 whole entry, looked up): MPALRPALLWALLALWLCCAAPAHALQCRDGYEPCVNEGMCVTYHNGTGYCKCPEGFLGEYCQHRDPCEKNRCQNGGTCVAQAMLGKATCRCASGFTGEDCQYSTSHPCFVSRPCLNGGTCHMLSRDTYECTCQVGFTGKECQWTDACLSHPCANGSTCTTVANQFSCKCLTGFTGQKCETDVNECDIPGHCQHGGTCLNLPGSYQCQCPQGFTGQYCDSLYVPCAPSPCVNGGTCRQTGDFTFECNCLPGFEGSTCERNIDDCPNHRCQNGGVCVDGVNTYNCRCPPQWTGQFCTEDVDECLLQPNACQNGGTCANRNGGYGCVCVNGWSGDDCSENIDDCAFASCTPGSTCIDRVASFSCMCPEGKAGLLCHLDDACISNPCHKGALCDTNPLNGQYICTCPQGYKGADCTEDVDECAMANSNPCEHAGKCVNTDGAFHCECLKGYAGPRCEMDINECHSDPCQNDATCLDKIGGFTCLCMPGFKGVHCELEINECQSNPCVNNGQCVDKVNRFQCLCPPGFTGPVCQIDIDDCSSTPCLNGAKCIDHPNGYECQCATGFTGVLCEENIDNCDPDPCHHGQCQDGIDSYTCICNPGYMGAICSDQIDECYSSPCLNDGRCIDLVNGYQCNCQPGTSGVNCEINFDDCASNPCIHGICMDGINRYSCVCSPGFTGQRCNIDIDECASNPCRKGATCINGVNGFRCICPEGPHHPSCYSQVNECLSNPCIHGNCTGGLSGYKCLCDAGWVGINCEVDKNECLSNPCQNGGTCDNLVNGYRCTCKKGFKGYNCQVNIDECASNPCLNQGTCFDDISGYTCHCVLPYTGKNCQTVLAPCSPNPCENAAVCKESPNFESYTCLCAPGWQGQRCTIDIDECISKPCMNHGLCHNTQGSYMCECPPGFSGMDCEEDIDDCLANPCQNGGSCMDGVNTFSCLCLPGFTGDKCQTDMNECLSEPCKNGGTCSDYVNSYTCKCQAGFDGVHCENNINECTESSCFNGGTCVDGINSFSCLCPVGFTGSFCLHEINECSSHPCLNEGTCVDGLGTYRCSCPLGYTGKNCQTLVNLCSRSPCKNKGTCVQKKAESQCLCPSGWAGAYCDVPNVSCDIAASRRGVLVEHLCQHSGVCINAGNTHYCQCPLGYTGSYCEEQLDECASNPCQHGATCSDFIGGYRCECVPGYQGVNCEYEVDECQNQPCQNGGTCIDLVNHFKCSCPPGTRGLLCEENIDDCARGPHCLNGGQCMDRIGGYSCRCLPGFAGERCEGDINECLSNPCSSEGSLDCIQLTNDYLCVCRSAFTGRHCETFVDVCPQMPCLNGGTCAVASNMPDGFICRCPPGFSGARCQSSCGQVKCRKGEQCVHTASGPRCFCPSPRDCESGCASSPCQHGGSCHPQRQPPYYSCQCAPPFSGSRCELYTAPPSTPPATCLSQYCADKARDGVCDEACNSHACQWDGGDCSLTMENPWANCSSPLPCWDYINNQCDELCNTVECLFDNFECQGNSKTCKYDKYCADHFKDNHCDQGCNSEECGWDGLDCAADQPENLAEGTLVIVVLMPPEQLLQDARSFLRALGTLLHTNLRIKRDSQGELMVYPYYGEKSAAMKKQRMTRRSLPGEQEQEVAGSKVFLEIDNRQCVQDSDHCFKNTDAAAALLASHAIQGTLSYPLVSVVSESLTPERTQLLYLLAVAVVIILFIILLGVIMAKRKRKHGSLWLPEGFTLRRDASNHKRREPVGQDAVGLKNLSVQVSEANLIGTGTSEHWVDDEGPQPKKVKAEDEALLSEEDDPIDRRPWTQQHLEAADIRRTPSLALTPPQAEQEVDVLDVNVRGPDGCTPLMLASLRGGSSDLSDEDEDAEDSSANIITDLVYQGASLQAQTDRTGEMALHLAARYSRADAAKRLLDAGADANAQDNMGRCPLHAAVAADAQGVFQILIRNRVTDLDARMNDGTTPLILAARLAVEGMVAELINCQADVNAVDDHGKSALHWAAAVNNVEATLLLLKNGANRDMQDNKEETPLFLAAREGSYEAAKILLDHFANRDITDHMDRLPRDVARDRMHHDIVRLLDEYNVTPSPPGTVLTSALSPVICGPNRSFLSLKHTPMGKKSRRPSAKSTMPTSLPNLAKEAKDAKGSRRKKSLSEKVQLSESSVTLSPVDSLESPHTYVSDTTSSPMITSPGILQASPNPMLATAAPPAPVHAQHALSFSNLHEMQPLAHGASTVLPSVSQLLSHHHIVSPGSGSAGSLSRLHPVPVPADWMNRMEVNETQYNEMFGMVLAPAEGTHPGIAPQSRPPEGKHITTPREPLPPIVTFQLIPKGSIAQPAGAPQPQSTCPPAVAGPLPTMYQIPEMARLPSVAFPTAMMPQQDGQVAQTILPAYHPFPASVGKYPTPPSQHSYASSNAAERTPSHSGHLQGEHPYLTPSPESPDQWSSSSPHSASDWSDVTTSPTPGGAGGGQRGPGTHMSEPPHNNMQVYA

SMILES | composite z-score
COC(=O)C(CC#Cc1ccc2c(c1)[C@]1(C(=O)N2)[C@H](C(=O)N2CCN(c3ncccn3)CC2)[C@H]2C(=O)O[C@H](c3ccccc3)[C@H](c3ccccc3)N2[C@@H]1c1ccc(OCCO)cc1)C(=O)OC | 1.16
COCCOC(=O)N1C(=O)[C@@]2(c3cc(C#CC4=CCCCC4)ccc31)[C@H](c1ccccc1OCCO)N1[C@H](c3ccccc3)[C@H](c3ccccc3)OC(=O)[C@H]1[C@@H]2C(=O)N1CCCCCCC1 | 1.1
CCOC(=O)C[C@H]1[C@H](OC(=O)c2ccc(C(=O)c3ccccc3)cc2)[C@@H](NC(=O)Cc2ccc(OC)cc2)c2cc(OCCCO)ccc2N1C(=O)c1ccccc1 | 0.227
C=CC[C@@]1(C(=O)N2CCOCC2)N=C(c2ccc(OCCCO)cc2)O[C@@H]1c1ccccc1CN=[N+]=[N-] | 1.62
NC(=O)NCC#Cc1ccc2c(c1)[C@]1(C(=O)N2)[C@H](C(=O)NC[C@H](O)c2ccccc2)[C@H]2C(=O)O[C@H](c3ccccc3)[C@H](c3ccccc3)N2[C@@H]1c1ccc(OCCO)cc1 | 0.103
C=C(COC)/C(=C/C[C@H](OC(=O)c1ccncc1)c1ccccc1OCCO)c1cnc2ccccc2c1 | 1.34
[N-]=[N+]=Nc1ccccc1C[C@]1(C(N)=O)N=C(c2ccc(OCCCO)cc2)O[C@H]1c1ccccc1N=[N+]=[N-] | 1.23
CN1C(=O)C2C=CC(C(O)c3ccccn3)N(N(c3ccccc3)c3ccccc3)C2C1=O (centres undefined) | 0.594
NCCCCCCNC(=O)[C@@H]1C[C@@H]2C(=O)N[C@@H](CCCCN)C(=O)N2[C@@H]1c1cccc(OCCO)c1 | 0.303
O=C1N(Cc2ccccc2)c2ccccc2[C@@H]2OC(c3ccc(OCCCO)cc3)=N[C@]12Cc1ccccc1 | 0.848
CCCCCCCCCCC(O)C1C=CC2C(=O)N(C)C(=O)C2N1NC(=O)OC(C)(C)C (centres undefined) | 0.228
OCCCC1=CC(c2ccc(CN3CCCC3)cc2)N(Cc2sc3ccccc3c2Cl)CC1 (centres undefined) | 0.72
[N-]=[N+]=Nc1ccccc1[C@@H]1OC(c2ccc(OCCCO)cc2)=N[C@]1(Cc1ccccc1)C(=O)NCC(O)CO (some centres undefined) | 0.138
C=CCC(OC(C)=O)[C@@H]1[C@@H](N(Cc2cc3ccccc3o2)C(=O)c2ccc(-c3ccccc3)cc2)c2cc(OCCCO)ccc2N1C(=O)c1ccc2ccccc2c1 (some centres undefined) | 0.251
Cc1cc(C)c(C(O)C2C=CC3C(=O)N(c4ccccc4)C(=O)C3N2Nc2ccc(C(C)C)cc2)c(C)c1 (centres undefined) | 1.66
COc1cc(OC)c(C(O)C2C=CC3C(=O)N(c4ccccc4)C(=O)C3N2Nc2ccccc2)cc1Br (centres undefined) | 0.878
CO[C@H]1O[C@H](CO)[C@@H](OC(=O)Nc2ccccc2-c2ccccc2)[C@H](OC(=O)Nc2ccc3c(c2)OCO3)[C@H]1OC(=O)Nc1ccc2c(c1)OCO2 | 1.47
CC1CC/C=C\[C@H]2OC34C=CCN(c5ccc(Cl)cc5)C(=O)[C@H]3N(CCCCCO)C(=O)[C@]4(C)C2C(=O)O1 (some centres undefined) | -1.01
CC(C)N1C(=O)c2ccccc2[C@@H](C(=O)NC2CC2)[C@@H]1c1ccc(CO)cc1 | -0.425
COCCCNC(=O)[C@@]1(Cc2ccccc2CN=[N+]=[N-])N=C(c2ccc(OCCCO)cc2)O[C@H]1c1ccccc1 | 0.932
COc1ccc([Si](C)(C)[C@@H]2[C@@H](CCO)O[C@]3(C(=O)N(Cc4ccc(N5CCCCC5=O)cc4)c4ccccc43)[C@H]2C)cc1 | 0.0177
C=C(/C(=C/C[C@@H](OC(C)=O)c1cccc(OCCO)c1)c1cc(C(=O)OC)ccc1OC)C(C)C | -0.114
C=C(COC)C(=O)CC[C@@H](OC(=O)c1cccnc1)c1ccc(OCCO)cc1 | 1.02
CN(C)c1ccc(C(O)C2C=CC3C(=O)N(c4ccccc4)C(=O)C3N2Nc2ccc([N+](=O)[O-])cc2)cc1 (centres undefined) | 1.52
C=C[C@@H](COC(C)=O)N(C(=O)OC(C)(C)C)S(=O)(=O)c1ccc(Br)cc1 | 0.401
CCCC[C@@H](O)C1=C(COc2ccccc2)C[C@H]2C(=O)N(C)C(=O)[C@H]2[C@H]1CO | -0.23
COC(=O)c1ccc([C@H](NC(=O)c2ccco2)[C@]2(C)C[C@H]2C2CCCCC2)cc1 | 0.329
COc1ccc(CN(C2=CC[C@@]3(C(N)=O)C(=O)C(Cl)=C(Cl)C(=O)[C@@]3(C#N)C2)S(=O)(=O)c2ccc(Br)cc2)cc1 | 0.765
COC(=O)c1cn(C[C@@H](Cc2ccccc2)NC(=O)N[C@H](CO)CCc2oc(C(C)=O)c(C(=O)OC)c2C(=O)OC)nn1 | 0.5
